# KCNH2 WT inh – qHTS for Inhibitors of KCHN2 3.1: Wildtype qHTS; activity change, % at 1.84 µM; hit rate 0.37% among 340,000; U2OS, BacMam KCNH2, thallium flux FluxOr; active compounds read low; Voltage-gated inwardly rectifying potassium channel KCNH2 (Homo sapiens), Q12809;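 active means maximum activity change below -70%; inconclusive means maximum activity change between -70% and -50%; inactive means maximum activity change above -50%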
#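 U2OS cells transduced with wild-type KCNH2 virus are loaded with FluxOr dye for 45 min, and thallium flux is measured in kinetic reads before and after stimulation buffer. Rate constants are normalized to DMSO controls.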
# FBPA coupling cs – qHTS Assay for Inhibitors of Fructose-1,6-bisphosphate Aldolase from Giardia Lamblia: Coupling assay counterscreen | coupling enzyme system counterscreen, AmpLite Red fluorescence | activity change, negative = inhibition, % at 58.2 µM, hits read low | hit rate 0.67% among 290,000 | AID 2472, 2010; in the data active means activity change below about -30%
#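 Counterscreen lacking aldolase: glyceraldehyde-3-phosphate coupling-enzyme reagent preincubated 10 min at RT with compound (at 57.5 uM final), then substrate/coupling system with AmpLite Red added; fluorescence read at 525/598 nm after 20 min RT.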
# KCNH2 3.1 inh – qHTS for Inhibitors of KCHN2 3.1: Mutant qHTS; activity change, % (tested at about 1.8 µM); U2OS KCNH2 3.1, thallium flux FluxOr; active compounds read low; hit rate 0.95% among 340,000; AID 720553, 2013;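 active means maximum activity change below -70%; inconclusive means maximum activity change from -70% to -50%; inactive means maximum activity change above -50%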;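 further: thallium influx rate constant from kinetic fluorescence after stimulation buffer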
#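 Steps: virus added to U2OS suspension (4 h, RT, dark); medium with 10% FBS added, cells plated, 37 C overnight; FluxOr/Red40 loading buffer 45 min RT; stimulation buffer, 2 min kinetic read; rate constant normalized.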
# USP1 inh – Inhibitors of USP1/UAF1: Primary Screen. recombinant USP1/UAF1, Ub-Rhodamine cleavage fluorescence. Potency, µM (highest dose often 57.1 µM), hits mostly inhibitors. hit rate 0.23% among 390,000. Ubiquitin carboxyl-terminal hydrolase 1 (Homo sapiens), O94782; active means well fitted inhibition curve with a large enough effect; inconclusive means small, poorly fitted or top-dose-only effect; inactive means no such curve, though single readings can be large or run the other way; further: nearly all actives have a fitted effect of over 60% in size
#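 High-throughput fluorogenic screen: 1nM USP1/UAF1 complex, Ub-Rho substrate 150nM final, 50mM HEPES pH 7.8 with 0.5mM EDTA, 0.1 mg/ml BSA, 1mM TCEP and 0.01% Tween-20.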
# Giardia kill – Small Molecules that selectively kill Giardia lamblia: qHTS; activity change, % at 7.66 µM, hits read low; hit rate 0.15% among 340,000; Giardia lamblia trophozoite viability; in the data active means activity change below about -80%; inconclusive means between about -30% and that limit;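 further: parasites exposed to compound for two days anaerobically before the ATP read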
#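 ATP-content bioluminescence gauges trophozoite survival. Cells (100/well) receive compound and incubate anaerobically for 48 hrs at 37 deg C; detection reagent follows for 15-30 min at room temperature.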
# A number is an active result; - = inactive; ? = inconclusive; . = not tested or not shown. A selection: hits, their analogues and other compounds. The true share with any hit is near 1.7%.
SMILES,KCNH2 WT inh,FBPA coupling cs,KCNH2 3.1 inh,USP1 inh,Giardia kill
CCN1/C(=C/c2cc[n+](C)cc2)C=Cc2cc(C)ccc21,-,-50,-,?,-
O=C(N/N=C/c1ccc([N+](=O)[O-])o1)c1cc2ccccc2o1,-,-,-,-,-96.2
COc1cc(C(=S)N2CCN(c3ccccc3Cl)CC2)cc(O)c1O,-174,-,-75,-,-
Cc1ccc(S(=O)(=O)c2nc(-c3cccs3)oc2SCc2ccc(F)cc2)cc1,.,.,.,-,.
N#Cc1c2n(c3c(=O)n(CC(=O)c4ccc([N+](=O)[O-])cc4)cnc13)CCCCC2,-101.1,-,-,-,-
Clc1ccc2c(c1)NC(c1ccncc1)=NC(c1cccs1)=N2,.,.,.,-,.
Cc1cc(C)cc(N(CC(=O)Nc2cc(C)ccc2C)S(=O)(=O)c2c(C)[nH]c(=O)[nH]c2=O)c1,-,.,-,-,-
CCCN1C2CCCC1CC(NC(=O)Nc1ccc(C(C)C)cc1)C2 (configuration not stated),-,-,-73.5,-,-
CCCc1ccc(/C=C2\C(=O)c3ccccc3C(O)=C2C(=O)OCC)cc1,.,-37,.,.,.
CCN(CC)C(=O)CSc1nnc2nnc3cc(C)ccc3n12,-,-,-,-,-
COc1ccc2[nH]cc(CCN=C(NC(=O)c3ccccc3C)Nc3nc(C)cc(C)n3)c2c1,.,.,.,-,.
CS(=O)(=O)n1nc(-c2ccco2)nc1NCc1ccccc1Cl,.,.,.,-,.
N#Cc1c2n(c3c(=O)n(CC(=O)c4ccc(Br)cc4)cnc13)CCCC2,-,-,-,-,-
Cc1ccccc1C(=O)c1cccn1CC(=O)N1CCCCCC1,-,-,-100,-,-
O=[N+]([O-])c1ccc(N/N=C\c2cccnc2)nc1,.,-,-94.6,-,-
COc1cc(C(=O)NCCc2ccc(S(N)(=O)=O)cc2)cc(OC)c1OC,-,-,-,-,-
Cc1ccccc1C(=O)Nc1ccc2nc(SCC(=O)N3CCc4ccccc43)sc2c1,.,.,.,-,.
COc1ccc(C)cc1NC(=O)c1cc(S(=O)(=O)NC2CCCCCC2)ccc1F,.,.,.,-,.
CCOC(=O)c1c(C)sc(-c2c(-c3ccc4c(c3)OCCO4)[nH]c3c2c(=O)[nH]c(=O)n3C)c1O,.,.,.,25µM,.
O=C(Nc1cccnc1)c1ccc([N+](=O)[O-])o1,-,-,-,-,-85.8
O=S(=O)(c1cccs1)N1CCN(c2ccccc2)CC1,-,-,-,-,-
CCN(C(=O)CN1CCN(c2ccc(O)cc2)CC1)c1c(N)n(Cc2ccccc2)c(=O)[nH]c1=O,-,-39.2,-,-,-
Cc1oc(-c2cccc(Cl)c2)nc1CN1CCC(C(=O)N2CCN(c3ccccc3F)CC2)CC1,-,-,-91.2,-,-
CCN(Cc1ccncc1)Cc1c(O)ccc2cc(Br)ccc12,-,-54,-,-,-
CCCCOc1ccc(/C(O)=C2/C(=O)C(=O)N(CCCOC)C2c2ccncc2)cc1 (configuration not stated),-,-,-,-,-
SMILES,KCNH2 WT inh,FBPA coupling cs,KCNH2 3.1 inh,USP1 inh,Giardia kill
Cc1ccsc1/C=N/NC(=O)CSCc1ccc(Cl)cc1,-,-34,-,-,-
COc1ccc(C=O)cc1CN1CCCN(Cc2ccc(Cl)cc2)S1(=O)=O,-,-,-,-,-
CC(NC(=O)c1cccnc1)C(c1cccs1)N1CCOCC1 (configuration not stated),-,-,-,-,-
Cc1ccc(S(=O)(=O)N2CCN=C2SCc2ccccc2)cc1,-,-35,-,-,-
CC[C@@H](C)[C@@H](CO[C@@H](Cc1ccccc1)C(=O)N[C@@H](CCS(C)(=O)=O)C(=O)OC(C)C)NC[C@@H](N)CS,.,-,.,.,.
COc1ccc(Nc2cnn(-c3nc4ccccc4s3)c(=O)c2Cl)cc1,-,-,-,-,-
Cc1ccc2c(c1)c(=O)c(C(=O)c1ccccc1)cn2Cc1ccccc1F,.,.,.,-,.
COc1ccc2cc(-c3cc(C(=O)O)c4ccccc4n3)ccc2c1,-,-,-,-,-105
CCN(CC)c1ccc2cc(-c3nc(-c4cc(OC)c(OC)c(OC)c4)no3)c(=O)oc2c1,.,.,.,40µM,.

# Compound activity from PubChem.
